Data on 11 compounds can be found in PubChem BioAssay.

Assay [1] in a line: liver-stage malaria parasite growth inhibition, primary screen, cell-based, HepG2, luciferase luminescence, HepG2 viability (AID 624349; in the data active = parasite load remaining mostly below about 12%, no sharp cut-off; inactive = mostly above about 10%;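 note: 100% = mean of DMSO negative control wells on the same plate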). To be noted: P. berghei liver stage in HepG2, luciferase luminescence, concentration not given here; parasite load remaining: stronger effect = lower value; viability: measured here: HepG2 viability without parasites.
Assay [2] can be described thus: stimulators of nuclear beta-catenin in C2C12, primary screen, imaging, WNT3A-conditioned medium, mouse C2C12, NPC library (AID 1117326). To be noted: stronger effect = higher value.
A short description of assay [3]: stimulators of insulin release from INS-1E, primary screen, cell-based, 5 mM glucose, NPC library (AID 1117329;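 active = compound raises insulin release from rat beta cells at 5 mM glucose, no numeric limit stated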). The conditions noted are these: rat INS-1E insulin secretion, at 10 µM, stronger effect = higher value.
A short description of assay [4]: glucagon-like peptide 1 release enhancers, primary assay, NCI-H716 cell line, NPC library (AID 1117341;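 active = compound raises GLP1 secretion from the human gut endocrine cells, with no numeric limit stated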). To be noted: NCI-H716 cells, at 10 µM, stronger effect = higher value.
The nature of assay [5]: sensitizers of A549 cells to miR-34 induction, primary screen, imaging, A549 dox-inducible miR-34, nuclei and caspase counts (AID 1347080;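 active = compounds whose cell count with miR-34 switched on is under 0.7 times the count with it off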). To be noted: A549 miR-34 inducible, Hoechst nuclei count, 48 h.
Assay [6] addresses NAD(+) hydrolase SARM1 (Homo sapiens) (UniProt Q6SZW1). The experiment in a line: SARM1 TIR NADase inhibitors, cell lysate, NAD-Glo luminescence (AID 1508614;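 active = compound whose remaining NAD level is above about 45 nM, limit read from the data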;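 note: higher remaining NAD means stronger inhibition of SARM1 NADase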). To be noted: SAM-TIR HEK293T lysate NADase, at 1 µM, stronger effect = higher value.
The target in assay [7] is Mitogen-activated protein kinase 7 (Homo sapiens) (UniProt Q13164). The experiment in a line: ERK5 transactivation activators in reporter cells, primary screen, cell-based, HTS (AID 1508626;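 active = luciferase signal above three times the same-plate solvent-only control wells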;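 note: luciferase driven by Gal4-ERK5 fusion binding five Gal4 sites before minimal TATA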). To be noted: HeLa Gal4-ERK5 transactivation, 18 h, at 5 µM, stronger effect = higher value.
Sequence of Mitogen-activated protein kinase 7 (Homo sapiens) (Q13164 whole entry, looked up, the tested form may be a part): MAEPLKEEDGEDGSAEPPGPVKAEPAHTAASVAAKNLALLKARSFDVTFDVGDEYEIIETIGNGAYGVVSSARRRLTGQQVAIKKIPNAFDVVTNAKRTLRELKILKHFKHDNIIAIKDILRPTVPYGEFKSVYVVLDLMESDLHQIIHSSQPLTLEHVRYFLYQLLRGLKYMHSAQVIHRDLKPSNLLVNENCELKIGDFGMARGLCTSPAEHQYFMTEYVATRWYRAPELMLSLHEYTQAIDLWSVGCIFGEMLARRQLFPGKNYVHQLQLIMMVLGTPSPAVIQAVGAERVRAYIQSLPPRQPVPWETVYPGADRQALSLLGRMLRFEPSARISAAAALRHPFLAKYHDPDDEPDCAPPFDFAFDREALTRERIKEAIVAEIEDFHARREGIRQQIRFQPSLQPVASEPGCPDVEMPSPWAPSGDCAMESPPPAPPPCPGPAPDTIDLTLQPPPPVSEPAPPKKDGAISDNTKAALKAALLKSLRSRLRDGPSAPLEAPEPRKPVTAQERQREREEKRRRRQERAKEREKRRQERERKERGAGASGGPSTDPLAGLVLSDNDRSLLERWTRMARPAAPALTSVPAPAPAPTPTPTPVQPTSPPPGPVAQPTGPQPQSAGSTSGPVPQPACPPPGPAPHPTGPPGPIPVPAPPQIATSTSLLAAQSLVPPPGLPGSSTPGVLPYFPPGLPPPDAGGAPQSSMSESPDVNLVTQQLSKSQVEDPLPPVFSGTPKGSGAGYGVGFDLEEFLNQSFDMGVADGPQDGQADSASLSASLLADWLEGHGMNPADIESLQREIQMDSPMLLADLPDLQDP
Assay [8] addresses 6-phosphogluconate dehydrogenase, decarboxylating (Homo sapiens) (UniProt P52209). The experiment in a line: 6PGD enzyme inhibitors, primary screen, biochemical, human, recombinant enzyme, NADPH absorbance (AID 1159550;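 active = at least 20% inhibition of 6-phosphogluconate dehydrogenase activity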). The conditions noted are these: recombinant 6PGD, NADPH absorbance 341 nm; at 10 µM; stronger effect = higher value.
The nature of assay [9]: growth inhibition of GSK3B-pretreated HCT116 cells – cell-based, CellTiter-Glo, 0.2 to 20 µM (AID 1117336;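 active = compounds lowering colon cancer cell viability after pretreatment blocking the GSK3B kinase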). The conditions noted are these: HCT116 viability after GSK3B inhibitor, at 20 µM, stronger effect = higher value.
Assay [10] in a line: inhibition of endothelial tube formation, primary screen, imaging, VEGF stimulated, CD31 staining, tube area, NPC library (AID 1117340;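 active = compound that reduces growth-factor-driven endothelial tube area in a mixed cell culture, no cutoff stated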). To be noted: VEGF-stimulated ADSC/ECFC co-culture, at 10 µM, stronger effect = higher value.
Assay [11] is described as follows: HCT116 colon cancer cell growth inhibition, primary screen, CellTiter-Glo luminescence, NPC library (AID 1117342;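 active = compounds that lower survival of HCT116 colon cancer cells in the luminescence readout, no numeric limit stated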). The conditions noted are these: at 20 µM (top of the series).
A short description of assay [12]: CellTiter-Glo luminescent readout of SW480 viability loss, NPC library primary (AID 1117343;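 active = compounds that lower viability of the colon cancer cells in the luminescence readout, with no numeric limit stated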). The conditions noted are these: CellTiter-Glo luminescence; at 20 µM (top of the series) unless noted.
A short description of assay [13]: decreased DLD-1 cellular survival, CellTiter-Glo luminescent readout, NPC compound collection, primary HTS (AID 1117346;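 active = compounds that lower survival of DLD-1 colon cancer cells in the luminescence readout, no cutoff given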). The conditions noted are these: DLD-1 viability, CellTiter-Glo luminescence; at 20 µM (top of the series).
Assay [14] in a line: viability rescue of complex I mutant cybrids, primary screen, cell-based, galactose medium, ATP luminescence (AID 1645843;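 active = z-score of at least 1.8 in each of two replicates, scored against plate mean and spread of sample wells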;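 note: positive z means more ATP and so rescue of galactose-driven cybrid death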). The conditions noted are these: complex I mutant cybrid cells, 72 h, stronger effect = higher value.
The mark [15] stands for this setting: stronger effect = lower value, cell number ratio, induced over uninduced.
The mark [16] stands for this setting: measured here: relative caspase fold change +Dox/-Dox.
Where [17] appears, read: measured here: total cells with miR-34 induction, stronger effect = lower value.
The mark [18] stands for this setting: measured here: total cells without miR-34 induction.

“And” between values parts separate entries of the source, which are not always exact repeats. Identical values can stand only once. The source made the active and inactive calls. Cut-off read from the data, not from the text of the source, unless noted: active = nuclear beta-catenin stimulation mostly above about 4.2% (no sharp cut-off); inactive = mostly below about 10%.

Sequence of NAD(+) hydrolase SARM1 (Homo sapiens) (Q6SZW1 whole entry, looked up, the tested form may be a part): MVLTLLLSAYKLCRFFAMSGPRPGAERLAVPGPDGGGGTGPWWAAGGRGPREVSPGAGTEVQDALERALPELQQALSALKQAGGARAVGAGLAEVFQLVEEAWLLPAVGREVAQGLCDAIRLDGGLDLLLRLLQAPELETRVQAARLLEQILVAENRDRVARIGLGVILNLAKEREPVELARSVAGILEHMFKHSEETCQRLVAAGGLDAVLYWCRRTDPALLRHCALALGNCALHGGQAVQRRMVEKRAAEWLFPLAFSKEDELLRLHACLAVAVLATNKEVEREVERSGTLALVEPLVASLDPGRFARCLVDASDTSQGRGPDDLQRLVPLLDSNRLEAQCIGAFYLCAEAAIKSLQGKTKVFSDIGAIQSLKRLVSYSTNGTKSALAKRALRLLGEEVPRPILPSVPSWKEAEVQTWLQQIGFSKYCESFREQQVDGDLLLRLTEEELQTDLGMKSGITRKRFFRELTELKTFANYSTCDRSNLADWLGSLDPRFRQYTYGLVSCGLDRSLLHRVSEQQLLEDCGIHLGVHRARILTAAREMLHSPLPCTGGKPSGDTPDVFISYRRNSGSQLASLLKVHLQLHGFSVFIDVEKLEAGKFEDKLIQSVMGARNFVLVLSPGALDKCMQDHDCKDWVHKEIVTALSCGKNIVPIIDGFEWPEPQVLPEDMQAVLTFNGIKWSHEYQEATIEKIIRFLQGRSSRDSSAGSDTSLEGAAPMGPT
Sequence of 6-phosphogluconate dehydrogenase, decarboxylating (Homo sapiens) (P52209 whole entry, looked up): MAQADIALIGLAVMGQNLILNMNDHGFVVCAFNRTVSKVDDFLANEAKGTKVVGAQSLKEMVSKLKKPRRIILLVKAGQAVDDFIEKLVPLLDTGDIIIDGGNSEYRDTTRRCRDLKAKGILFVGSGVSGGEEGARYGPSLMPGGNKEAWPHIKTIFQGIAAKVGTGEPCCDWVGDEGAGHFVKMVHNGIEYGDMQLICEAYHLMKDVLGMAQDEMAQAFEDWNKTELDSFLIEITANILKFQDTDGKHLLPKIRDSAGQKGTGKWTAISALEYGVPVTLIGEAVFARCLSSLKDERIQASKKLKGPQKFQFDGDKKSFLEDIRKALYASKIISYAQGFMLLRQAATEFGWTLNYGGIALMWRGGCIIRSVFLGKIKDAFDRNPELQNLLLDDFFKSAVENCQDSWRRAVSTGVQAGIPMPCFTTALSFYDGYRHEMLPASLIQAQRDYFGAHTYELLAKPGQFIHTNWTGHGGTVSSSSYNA

On to `O=C(O)CCC(=O)OC[C@@H](NC(=O)C(Cl)Cl)[C@H](O)c1ccc([N+](=O)[O-])cc1`, for which the parasite load remaining in assay [1] was 75.9% (inactive) and 67.1% (inactive). Moreover, in [1], the viability was 75.5% and 91.9%. Moreover, the nuclear beta-catenin stimulation in assay [2] (at 10 µM) is 2.4% (inactive); in assay [2] (stimulation, at 2 µM) it was 0.4%. In assay [3], the insulin secretion stimulation was 0% (inactive). Moreover, the GLP1 secretion stimulation in assay [4] was 4.4% (inactive). Also, the fold change in [5] (setting [15]) was 0.886 (inactive); in [5] (setting [16]) it was 1.1. The cell count amounted to 11000 in assay [5] (setting [17]) and 12500 in [5] (setting [18]). Further, the remaining NAD in [6] is 10 nM (inactive). In addition, the luciferase signal in [7] is 44 AU (inactive).

Take `Cc1c(C)c2c(c(C)c1O)CC[C@@](C)(CCC[C@H](C)CCC[C@H](C)CCCC(C)C)O2`: the parasite load remaining in [1] was 72.9% (inactive). Besides, the viability in [1] is 100%. Also, the nuclear beta-catenin stimulation in [2] (at 10 µM) was 0.1% (inactive); in assay [2] (stimulation, at 2 µM) it was 0.4%. Moreover, the insulin secretion stimulation in assay [3] is 1% (inactive). Besides, in assay [4], the GLP1 secretion stimulation was 4.7% (inactive). For the same compound, the inhibition in assay [8] was -20.7% (inactive). For the same compound, the fold change is 0.864 (inactive) in assay [5] (setting [15]) and 1.16 in assay [5] (setting [16]). For the same compound, the cell count in assay [5] (setting [17]) stood at 7550; in assay [5] (setting [18]), 8740. For the same compound, the remaining NAD in [6] is 10 nM (inactive).

In the case of `CCOC(=O)[C@H](CCc1ccccc1)N[C@@H](C)C(=O)N1C(=O)N(C)C[C@H]1C(=O)O`, the nuclear beta-catenin stimulation is 0% (inactive) in [2] (at 10 µM) and -1.6% in assay [2] (stimulation, at 2 µM). For the same compound, in assay [3], the insulin secretion stimulation is 0% (inactive). For the same compound, the GLP1 secretion stimulation in [4] is 2% (inactive).

On to `Cc1cccc(C)c1NC(=O)CC12CCCN1CCC2`, for which the nuclear beta-catenin stimulation in assay [2] (at 10 µM) was 4.2% (inactive); in [2] (stimulation, at 2 µM), 1.3%. Further, in [3], the insulin secretion stimulation is 0.3% (inactive). In addition, in assay [4], the GLP1 secretion stimulation is 5% (inactive).

`COc1ccc(/C=N/NC(=O)c2ccncc2)cc1OC`: the nuclear beta-catenin stimulation was 3.6% (inactive) in assay [2] (at 10 µM) and 8% in assay [2] (stimulation, at 2 µM). In addition, the viability decrease in assay [9] was 2.5% (inactive). Besides, in assay [10], the tube area decrease was 12.2% (inactive). Further, the inhibition of viability in [11] was 11.9% (inactive). The viability decrease (inhibition) in [12] was -1% (inactive); in [13], -0.1% (inactive).

As for `CCc1cccc(N(C)C(N)=Nc2cccc3ccccc23)c1`, the nuclear beta-catenin stimulation in assay [2] (at 10 µM) is -1.6% (inactive); in assay [2] (stimulation, at 2 µM), -1.7%. For the same compound, the insulin secretion stimulation in assay [3] is 60.2% (active). Further, in assay [4], the GLP1 secretion stimulation is 1.6% (inactive). The fold change in [5] (setting [15]) was 1.03 (inactive); in [5] (setting [16]) it was 1.33. In addition, the cell count is 7210 in [5] (setting [17]) and 6970 in assay [5] (setting [18]). The z-score in assay [14] was -1.44 (inactive).

With `Cc1c(O)cc2c(c1C)O[C@](C)(CCC[C@H](C)CCC[C@H](C)CCCC(C)C)CC2`, the nuclear beta-catenin stimulation in assay [2] (at 10 µM) was 0.3% (inactive); in [2] (stimulation, at 2 µM) it was -0.6%. Also, the insulin secretion stimulation in assay [3] was 0.7% (inactive). The GLP1 secretion stimulation in assay [4] is 9.2% (inactive).

On to `C[C@H](O)CN(C)C`, for which the nuclear beta-catenin stimulation in assay [2] (at 10 µM) is -0.1% (inactive); in [2] (stimulation, at 2 µM) it was 1.5%. Also, in [3], the insulin secretion stimulation was 0.35% (inactive). For the same compound, the GLP1 secretion stimulation in [4] was -2.5% (inactive).

Consider `Cc1cc(OI)c(C(C)C)cc1-c1cc(C(C)C)c(OI)cc1C`, for which the nuclear beta-catenin stimulation was 0% (inactive) in assay [2] (at 10 µM) and 5.1% in assay [2] (stimulation, at 2 µM). The viability decrease in [9] was 13.9% (inactive). Moreover, in [10], the tube area decrease is 4.7% (inactive). The inhibition of viability in assay [11] is -41.6% (inactive). The viability decrease (inhibition) in assay [12] is 10.4% (inactive); in assay [13], 18.8% (inactive).

Consider `CC(C)=CCCC(C)=CCCC(C)=CCCC=C(C)CCC=C(C)CCC=C(C)C`, for which the nuclear beta-catenin stimulation in [2] (at 10 µM) was -0.4% (inactive); in [2] (stimulation, at 2 µM), 1.7%. Also, in assay [3], the insulin secretion stimulation is 0.6% (inactive). Also, the GLP1 secretion stimulation in [4] is -1.9% (inactive).

As for `CC(=O)NC(=O)c1ccccc1O`, the nuclear beta-catenin stimulation in assay [2] (at 10 µM) was 4.6% (inactive); in [2] (stimulation, at 2 µM) it was 0.9%. For the same compound, the insulin secretion stimulation in assay [3] is -0.5% (inactive). In addition, in [4], the GLP1 secretion stimulation is -0.9% (inactive).
